Assay results taken from PubChem BioAssay (Tox21).
Inconclusive results are not listed. Unmarked numbers belong to inactive results. Activity calls are given as the source filed them. Calls come from the whole dose curve; as a rule, active = well fitted inhibition curve with a large enough effect in the repeat runs; inconclusive = weak or mixed curves; inactive = no such curve, though single readings can be large or run the other way.

Assay: qHTS assay to identify small molecule antagonists of the thyroid receptor (TR) signaling pathway (AID 743065); note: nearly all actives have a fitted effect of over 55% in size
Conditions: GH3.TRE-Luc, T3-stimulated luciferase inhibition, 23.5 h; series mostly up to 70.3 µM; activity, negative = inhibition: at the top concentration
Source text: U.S. Tox21 Program National Center for Advancing Translational Sciences [NCATS] NIH Chemical Genomics Center [NCGC] U.S. Environmental Protection Agency [EPA] National Institutes of Environmental Health Sciences [NIEHS] National Toxicology Program [NTP] U.S. Food and Drug Administration [FDA] Tox21 Assay Overview: Thyroid receptor (TR), a nuclear hormone receptor, plays an important role in development, proliferation, differentiation, metabolism, brain function, and cardiovascular system. […] To profile the Tox21 10K compound library in TR signaling, a cell-based GH3-TRE-Luc assay (GH3.TRE-Luc cell line, developed by the laboratory of Dr. Albertinka J. Murk, Wageningen University) was used to measure the inhibition of TR. GH3 (rat pituitary tumor) cells stably expressing a TR activity sensor consisting of two TR response elements and a luciferase reporter gene.
Tox21 Assay Protocol Summary: GH3.TRE-Luc cells were dispensed at 1500 cells/4 uL/well into 1536-well white solid bottom plates using a Multidrop Combi dispenser (Thermo Fisher Scientific Inc., Waltham, MA). After the assay plates were incubated at 37 C for 4 hours, 23 nL of library compound or DMSO controls was transferred to the assay plates by a pintool station (Kalypsys, San Diego, CA), followed by addition of 1 ul of T3 (1 nM, final concentration in the wells) to stimulate TR transactivation. The assay plates were incubated at 37 C for 23.5 h, and then 1 uL of CellTiter-Fluor reagent (Promega, Madision, WI) of measuring cytotoxicity was added to each well using a Bioraptr Flying Reagent Dispenser (FRD) workstation (Beckman Coulter, Indianapolis, IN, USA). The plates were incubated at 37 C and 5% CO2 for additional 30 min, and fluorescence intensity was measured by a ViewLux plate reader (PerkinElmer, Shelton, CT). For measuring luciferase reporter gene activity, 4 uL of ONE-Glo Luciferase Assay reagent (Promega) was added to each well using a Bioraptr FRD (Beckman Coulter), followed by 30 min incubation at room temperature. The luminescence intensity of plates was recorded by a ViewLux plate reader (PerkinElmer, Shelton, CT).
% is set by controls: 0 for no effect and ±100 for the full control effect.

Row | Compound | activity, negative = inhibition | Potency
1 | CCCCCCCCOC(C)=O | 19.5% | 
2 | CC1CCC(C(C)(C)S)C(=O)C1 (stereo not given) | 0.537% | 
3 | O=S(=O)(O)SSS(=O)(=O)O | 0% | 
4 | O=S1(=O)CCCC1 | -9.31% [at 95 µM] | 
5 | COc1ccc(/C=N/NC(=O)c2ccncc2)cc1OC | 18.1% | 
6 | Nc1ccc(/C=C/c2ccc(N)cc2S(=O)(=O)O)c(S(=O)(=O)O)c1 | 7.02% | 
7 | CCCCCCCC/C=C\CCCCCCCC(=O)OC[C@@H](O)[C@H]1OC[C@H](O)[C@H]1O |  | inactive
8 | CCCCC/C=C/CC(=O)OC | 38.3% | 
9 | O=C(COCCOCCOCC(=O)Nc1c(I)cc(I)c(C(=O)O)c1I)Nc1c(I)cc(I)c(C(=O)O)c1I | 2.38% | 
10 | CC(C)C(=O)c1ccccc1 | 1.54% | 
11 | O=C(O)/C=C/c1ccccc1 |  | inactive
12 | CCC(C)N (stereo not given) | 13.9% | 
13 | CCCCCCCCCCC | 14.5% | 
14 | Cc1cc(C)cc([N+](=O)[O-])c1 | 0% [at 95 µM] | 
15 | C[C@H](CCC(=O)O)[C@H]1CC[C@H]2[C@@H]3[C@H](O)C[C@@H]4C[C@H](O)CC[C@]4(C)[C@H]3C[C@H](O)[C@]12C |  | inactive
16 | Cc1cccc(NC(=S)N(C)C)c1 | 2.29% | 
17 | C[C@H](CCC(=O)NCC(=O)O)[C@H]1CC[C@H]2[C@@H]3[C@H](O)C[C@@H]4C[C@H](O)CC[C@]4(C)[C@H]3C[C@H](O)[C@]12C | 14.4% | 
18 | CCCCCCCCCCCCCCCCI | -3.35% [at 32.5 µM] | 
19 | CCC1COC(=O)O1 (stereo not given) | -0.538% | 
20 | CC(C)CCCC(C)CC=O (stereo not given) | -7.73% | 

Row | Compound | activity, negative = inhibition | Potency
21 | COCCOCCOCCOC | 4.2% | 
22 | O=C(O)C(=O)Nc1cccc(-c2nn[nH]n2)c1 | 4.41% | 
23 | CC(Cl)COP(=O)(OCC(C)Cl)OCC(C)Cl (stereo not given) | -20% | 
24 | Nc1cc(C(=O)O)ccc1Cl | -0.346% | 
25 | c1ccc(CNc2ncnc3nc[nH]c23)cc1 | -11.9% | 
26 | C=COCCOCCOC=C | 3.08% | 
27 | BrC/C=C/CBr | 8.28% [at 32.5 µM] | 
28 | CCOC(=O)CCc1ccccc1 | -0.534% | 
29 | CO[Si](CCCCl)(OC)OC | 9.29% | 
30 | O=C(O)c1ccccc1C(=O)Nc1ccc(S(=O)(=O)Nc2nccs2)cc1 | 6.51% | 
31 | COC(OC)C(C)c1ccccc1 (stereo not given) | 5.32% | 
32 | COc1ccc(NS(=O)(=O)c2ccc(N)cc2)nn1 | 14.3% [at 32.5 µM] | 
33 | CNCc1ccccc1 | 2.53% | 
34 | CC(=O)Nc1ccc(C)cc1 | 0.968% | 
35 | NC(=O)NC(=O)Cc1ccccc1 | 8.99% | 
36 | CCCCCC1CCCC(=O)O1 (stereo not given) | 137% | 
37 | CCCCCC(=O)OCC | 6.27% | 
38 | CCc1nccnc1C | 8.64% | 
39 | Cc1c(C(C)C)c(=O)n(-c2ccccc2)n1C | -0.0855% | 
40 | CCCO | 3.57% | 
